A549 tox – A549 cytotoxicity, counter-screen for Nrf2 inhibitors | 390,000 compounds, 0.16% hits | A549 ARE-Fluc cells, CellTiter-Fluor viability, 18-24 h | Potency, µM (top dose mostly 46 µM), most hits filed as inhibitors | AID 504648
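A549 ARE-Fluc cells in 5% FBS OPTI-MEM, 5000 cells/well, rested 2 h then exposed to compounds in concentration-response for 18-24 h at 37 °C. Viability by CellTiter-Fluor fluorescence (Ex 405/Em 525) after 30 min; luciferase luminescence (BugLite, 15 min, RT) read afterwards.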
TrxR1 inh – blocks rat thioredoxin reductase 1. recombinant rTrxR1, NADPH fluorescence consumption, selenite substrate. Potency, µM (top dose mostly 114 µM), usual class: inhibitors. 390,000 compounds, 1% hits. AID 588453; further: nearly all actives have a fitted effect of over 65% in size
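Rat TrxR1 (90 nM in the dispensed reagent) was pre-reduced with 400 uM NADPH for 5 min at room temperature, then incubated with compound for 15 min. After 400 uM selenite was added, NADPH fluorescence (Ex 340/Em 450 nm) was followed for 8 min.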
Mito fusion yeast – mitochondrial division inhibition or fusion activation | S. cerevisiae fusion-defective mutant growth rescue, CellTiterGlo 48 h | Potency, µM (titrated, usually from 46.1 µM), most hits filed as activators | 320,000 compounds, 0.23% hits; further: nearly all actives have a fitted effect of over 45% in size
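Read-out: ATP-based luminescence (CellTiterGlo, 10 min ambient) reporting growth of fusion-defective ts yeast after 48 hours at 37C on glycerol/ethanol YPEG medium in the presence of compound.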
TrxR1 substrate – is turned over as a substrate by rat TrxR1; purified TrxR1 substrate turnover, NADPH consumption readout; 390,000 compounds, 0.01% hits; Potency, µM (highest dose often 114 µM); AID 588456; further: nearly all actives have a fitted effect of over 50% in size
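Rat TrxR1, dispensed at 90 nM, was prereduced with 400 uM NADPH (final) for 5 min at ~22 deg C, then incubated with compound 15 min before 400 uM selenite. A first-read NADPH fluorescence drop versus no-compound background flagged substrates.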
mIDH1 inhibitor – human IDH1 R132H inhibition. AID 602179. 390,000 compounds, 0.093% hits. Potency, µM (doses to about 76.6 µM), hits mostly inhibitors. IDH1-R132H enzyme, NADPH consumption, diaphorase/resazurin fluorescence. O75874; further: nearly all actives have a fitted effect of over 65% in size
Target sequence (O75874 whole entry R132H, stated change not applied): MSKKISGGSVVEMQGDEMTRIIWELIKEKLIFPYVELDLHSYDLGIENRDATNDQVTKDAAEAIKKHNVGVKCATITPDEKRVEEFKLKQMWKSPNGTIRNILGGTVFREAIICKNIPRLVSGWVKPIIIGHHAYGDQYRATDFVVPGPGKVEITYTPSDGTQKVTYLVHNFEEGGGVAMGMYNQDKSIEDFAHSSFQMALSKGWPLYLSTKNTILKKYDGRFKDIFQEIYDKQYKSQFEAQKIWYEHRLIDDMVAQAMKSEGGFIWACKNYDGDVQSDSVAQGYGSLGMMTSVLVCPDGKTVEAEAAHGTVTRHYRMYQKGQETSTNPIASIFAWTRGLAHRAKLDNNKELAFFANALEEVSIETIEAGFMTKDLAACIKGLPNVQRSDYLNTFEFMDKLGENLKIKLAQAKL
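IDH1-R132H (0.5 ug/mL) preincubated 30 min with compound, then NADPH (0.016 mM) and alpha-KG (2 mM) added; 80 min at RT, pH 7.5. Remaining NADPH coupled via diaphorase/resazurin to fluorescence (540/590 nm); concentration-response curves normalized to no-enzyme control.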
Nrf2 inh – blocks Nrf2 signaling. A549 ARE-Fluc reporter, luciferase luminescence, 18-24 h. Potency, µM (series often up to 46 µM), hits mostly inhibitors. 360,000 compounds, 2.1% hits; further: nearly all actives have a fitted effect of over 60% in size
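Reporter: ARE-Fluc in A549. Exposure: 18-24 h, 37 °C, 5% CO2, 5% FBS OPTI-MEM. Readouts: fluorescent cytotoxicity (CellTiter-Fluor), then luminescent Nrf2 signal after BugLite.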
Of the large screens only hits and unclear results are named; the others gave an inactive call; ! = not active in a repeat. Hits are enriched below; roughly 3.1% of the tested compounds scored in any of these assays. The call rests on the fitted dose curve; in most records, active means well fitted curve in the direction sought with a large enough effect; inconclusive means small, poorly fitted or top-dose-only effect, or another doubt; inactive means no such curve, though single readings can be large; an effect the other way counts as inactive or inconclusive.

COc1ccc(NC(=O)c2sc3nc(N4CCCC4)c4c(c3c2N)CC(C)(C)OC4)cc1	Mito fusion yeast 13µM, Nrf2 inh inconclusive
COc1ccc(OC)c(-c2nnc3n2N=C(c2ccc(OC)c(OCC4CC4)c2)CS3)c1	A549 tox inconclusive, Nrf2 inh 15µM (no result: Mito fusion yeast, mIDH1 inhibitor)
COc1cccc(Cn2c(=O)n(CC3CCC(C(=O)N4CCCCC4)CC3)c(=O)c3sccc32)c1 (stereo unspecified)	Nrf2 inh inconclusive (no result: Mito fusion yeast)
CNC(=O)CN1C(=O)CSc2ncccc21	none
O=S(=O)(c1ccc(F)cc1)N1CCN(c2nc(-c3ccccc3)nc3cc(Cl)ccc23)CC1	none (no result: Mito fusion yeast, mIDH1 inhibitor)
CCCSc1nnc(N2C(=O)C(O)=C(C(=O)c3ccco3)C2c2ccccc2F)s1 (stereo unspecified)	none
Cc1cc(O)c(C(=O)/C=C/c2cccc([N+](=O)[O-])c2)c(=O)o1	none
CC(C)(C)C(=O)NCC12C=CC(O1)C1C(=O)N(c3ccccc3)C(=O)C12 (stereo unspecified)	TrxR1 inh 18µM
CCC(C)c1ccccc1NC(=O)COC(=O)c1ccc2[nH]c3c(c2c1)CCCC3 (stereo unspecified)	A549 tox inconclusive, Nrf2 inh 21µM
CCn1cc(C(=O)NCc2ccc(C)cc2)c(=O)c2cc(S(=O)(=O)N(C)C3CCCCC3)ccc21	Nrf2 inh inconclusive (no result: Mito fusion yeast)
CCC(C)(C)c1ccc(OCCCC[n+]2cccc(C)c2C)c(C(C)(C)CC)c1	A549 tox 11.6µM, Nrf2 inh 5.8µM
CC1=NN(C(N)=S)C(=O)C1N=Nc1cccc(Cl)c1 (stereo unspecified)	TrxR1 inh inconclusive, mIDH1 inhibitor inconclusive, Nrf2 inh inconclusive
c1ccc(CN2CCN(C(c3ccccc3)c3ccccc3)CC2)cc1	none
COc1ccc2c(Cl)c(C(=O)NN)sc2c1	Nrf2 inh 15µM
CC(C)(C)NC(=O)NC(=O)CN1CCN(c2ccccc2)CC1	none
COc1cccc(N2CCN(C(=O)c3c4c(nc5ccccc35)C(=O)N(C3CCCCC3)C4)CC2)c1	none (no result: Mito fusion yeast)
CCc1ccccc1NC(=O)CCC(=O)N1CC(C)Oc2ccc(C)cc21 (stereo unspecified)	none (no result: Mito fusion yeast)
Cc1ccc(S(=O)(=O)CCC(=O)c2ccc(F)cc2)cc1	TrxR1 inh 1.58µM
CC1=C(C(=O)OCC2CCCO2)C(c2ccccc2OC(C)C)C2=C(CC(c3ccco3)CC2=O)N1 (stereo unspecified)	none
COC(=O)c1cc(OC)c(OC)cc1NC(=S)NC(=O)c1ccco1	TrxR1 inh 14µM
Cc1c(C)n(Cc2ccc(F)cc2)c2ccc(C(=O)N3CCN(c4ccc(Cl)cc4)CC3)cc12	Nrf2 inh inconclusive (no result: Mito fusion yeast)
Cc1ccc(NC(=O)c2sc3ncnc(N4CCN(c5ccccn5)CC4)c3c2C)c(C)c1	Mito fusion yeast 13µM, Nrf2 inh inconclusive
COCCn1c(SCC(=O)c2ccc(Cl)cc2)nnc1C(C)C	TrxR1 inh 6.31µM
Cc1c(N2C(=O)/C(=C/c3ccc(N(C)C)cc3)N(C)C2=S)c(=O)n(-c2ccccc2)n1C	A549 tox 23µM (no result: Mito fusion yeast)
CCCc1cc(C(=O)Nc2c(C)nn(Cc3ccc(Cl)c(Cl)c3)c2C)no1	Nrf2 inh 16µM (no result: Mito fusion yeast)
COc1cc(C)ccc1OCC(=O)OCC(=O)c1[nH]c(C)c(C(C)=O)c1C	none (no result: Mito fusion yeast)
CCCCCCC[n+]1ccc(/C=C/c2c(C)[nH]c3ccccc23)c2ccccc21	none (no result: A549 tox, Mito fusion yeast, mIDH1 inhibitor, Nrf2 inh)
CCOC(=O)c1ccc(N2C(=O)c3n[nH]c(-c4ccco4)c3C2c2cccc(F)c2)cc1 (stereo unspecified)	A549 tox inconclusive, Nrf2 inh 21µM (no result: Mito fusion yeast)
O=C(NC(Nc1ncc(S(=O)(=O)c2ccc([N+](=O)[O-])cc2)s1)(C(F)(F)F)C(F)(F)F)c1ccc(Cl)cc1	A549 tox inconclusive, TrxR1 inh inconclusive, Nrf2 inh 5.8µM
CCN(CC)S(=O)(=O)c1ccc2c(c1)N(CC(=O)NCc1ccccc1)C(=O)C1CCCCN21 (stereo unspecified)	none (no result: Mito fusion yeast, Nrf2 inh)
CCN(c1ccccc1)S(=O)(=O)c1nnc(NC(=O)C(C)Oc2ccccc2)s1 (stereo unspecified)	Nrf2 inh inconclusive (no result: Mito fusion yeast)
COC(=O)c1ccc2nc(NC(=O)CSCC(=O)OCC(=O)c3ccccc3)sc2c1	none
CCCC(C)C(=O)Nc1nc(C)c(-c2csc(Nc3cc(Cl)ccc3C)n2)s1 (stereo unspecified)	Nrf2 inh 23µM
O=C(Nc1cccc(C(F)(F)F)c1)c1cccnc1NCCc1ccccc1	none
COc1ccc(CCNC(=O)CCc2c(C)nc3cc(-c4ccccc4OC)nn3c2C)c(OC)c1	Nrf2 inh 23.1µM (no result: Mito fusion yeast)
CC(C)N(CC(=O)Nc1ccc(Cl)cc1C(F)(F)F)C(=O)CCl	A549 tox inconclusive, TrxR1 inh 16µM, Nrf2 inh 13µM
COc1ccc(C(c2nnnn2Cc2ccccc2)N2CCN(c3nc4ccccc4s3)CC2)cc1 (stereo unspecified)	none (no result: Nrf2 inh)
CC(C)c1ccc(N2C(=O)CC(Sc3ncn[nH]3)C2=O)cc1 (stereo unspecified)	TrxR1 inh inconclusive
O=C(Nc1ccc2oc(=O)ccc2c1)c1ccc(-c2cccc([N+](=O)[O-])c2)o1	A549 tox inconclusive, Nrf2 inh 23.1µM
O=S(=O)(c1ccc2nc(SCc3ccc(Cl)cc3)[nH]c2c1)N1CCOCC1	Nrf2 inh 23.1µM
O=C1C(=O)c2ccc(-c3ccccc3)cc2-c2ccccc21	TrxR1 inh inconclusive, TrxR1 substrate 10µM, Nrf2 inh 20.6µM (no result: A549 tox)
Nc1nc(-c2ccco2)nn1C(=O)c1ccccc1Cl	Nrf2 inh 1.84µM
CC(C)Cc1ccc(S(=O)(=O)Nc2ccc3[nH]c(=O)[nH]c3c2)cc1	Nrf2 inh 18µM
Cc1cccc(-c2noc(CN(C(=O)COc3ccc(C(C)C)cc3)C(C)C)n2)c1	Nrf2 inh inconclusive (no result: Mito fusion yeast)
COc1ccccc1N1CCN(C(c2ccccc2)c2nnnn2Cc2ccccc2)CC1 (stereo unspecified)	Nrf2 inh inconclusive (no result: Mito fusion yeast, mIDH1 inhibitor)
CCc1ccc(-c2nc(CS(=O)CC(=O)NC3CCCCCC3)c(C)o2)cc1 (stereo unspecified)	TrxR1 inh 20µM
N#Cc1ccccc1CSc1nnc(-c2ccccc2)o1	Nrf2 inh inconclusive (no result: Mito fusion yeast)
CC1=Cc2ccccc2C(C#N)N1C(=O)c1ccccc1 (stereo unspecified)	Mito fusion yeast 13µM, Nrf2 inh inconclusive
O=c1cc2c(nn1Cc1ccc(Cl)cc1Cl)-c1ccccc1CC2	Mito fusion yeast inconclusive, Nrf2 inh inconclusive
CCS(=O)(=O)Nc1cccc(-c2cn3c(n2)SCC3)c1	none
COc1ccc(-c2nc3ccc(NC(=O)CO)cc3c(=O)n2Cc2cccc(Cl)c2)cc1COc1ccc(NC(C)=O)cc1	TrxR1 inh inconclusive, Nrf2 inh inconclusive (no result: Mito fusion yeast, mIDH1 inhibitor)
Cc1cc(C)nc(Sc2ncnc(N)c2[N+](=O)[O-])n1	TrxR1 inh 11.2µM, Nrf2 inh inconclusive
CCc1ccc(NC(=O)C(C)Sc2nc(-c3ccco3)c(C#N)c(=O)[nH]2)cc1 (stereo unspecified)	TrxR1 inh 18µM
